Data published in the OligoGym collection.

target: PRB2; assay: pooled miR-30 sensor sort-seq; sequence = guide strand; settings: shRNA
Note: reference of the scale not given here.

Sequence	sensor-assay potency score (higher = more potent)
ACTTGTTGTCTCCTTGTGGGGG	-0.828
TTGTTGTCTCCTTGTGGGGGTG	-1.06
TTTGGGACTTGTTGTCTCCTTG	-0.1
TCGGGACTTGTTGTCTCCTTGT	-0.96
TCGAGAACTTCGGGACTTGTTG	-0.988

target: PRDM11; assay: as above; settings: shRNA

Sequence	sensor-assay potency score (higher = more potent)
TCCGACAATAATCTCATCCAAA	-1.56
TTTCTTCTTCTTAGCTTGGGGG	-0.807
TTTTCTTCTTCTTAGCTTGGGG	-0.102
TTCTTCTTCTTAGCTTGGGGGT	-0.763
TAATTCTGCCTGGAGCTCCCGA	-0.672
TTCTGGGTTATCCAGAACCTGC	-1.79
TAAGCATGTCTAATTCTGCCTG	-0.386
TTGTTGTTGCACACTGACTGTA	-0.0431
TTGCACACTGACTGTAGGCGTC	-0.555
TCATCCAAACCAACTTACCTGC	-0.593
TATATTCTGCACACCATGGGTC	0.141
TGTTGTTGCACACTGACTGTAG	0.562

target: PREB; assay: as above; settings: shRNA

Sequence	sensor-assay potency score (higher = more potent)
TTGCACTGTGAAGAGTCGCAGG	-0.529
TTCGTGGGCTTTGAACTCCAGA	-1.33
TTGATGTGCCTGGAAGCGCAGG	-0.963
TTCTTTATGCCTGTCTTGGCGG	-0.991
TTGAACTCCAGAACCTTCTCCA	0.863
TTGTGGGGAATTTGCACTGTGA	-0.563
TAAAGTCTGTCTGCACCGCCTG	-0.668
AAAGTCTGTCTGCACCGCCTGC	-1.08
TAAGGGTAGACTACCTAGGAAC	-1.26
TTCTGCAGTGGATCGGAGCTAA	0.0919
ATCGGAGCTAAAGTCTGTCTGC	-0.682
TTCACTGACATCGAGGCAGGAG	0.301

target: PRKAR1B; assay: as above; settings: shRNA

Sequence	sensor-assay potency score (higher = more potent)
TAACGCTGAATGTTCCTCTTGA	0.692
TCTAGGATGGAGACCTTGCTGA	-0.482
TACACCTCGGCACTCACGCCTC	-1.12
TTGATCAACGACATAGAAGTTG	-0.313
TGCTGTATAACAGTCTCCCCAG	-0.318
TATAACAGTCTCCCCAGCGATG	-1.57
TTGCTGTATAACAGTCTCCCCA	-0.886
AACTCCTCGTACATCTTGCGTT	-1.1
TTCCTCTTGAGGATCTCAGAGC	-0.844
TTCCTTCTCCAGCTTCTCGAAG	-1.27
TTTCTCTCCATCTTCAAACTGG	-0.327
